Shown are actives, neighbours in structure and some others; about 3.6% of the full set was active somewhere.
Bead autofluor = counter-screen for toxin protease inhibitors: compound fluorescence; fluorescence intensity (concentration not given with the values); compound autofluorescence counterscreen, microsphere flow cytometry; stronger effect = higher value; hit rate 3.1% among 360,000; in the data active means fluorescence intensity above about 16000; inconclusive means no clear call, values can overlap the other calls
BJeLR viability = kills HRASV12-expressing BJeLR cells. BJeLR (HRASV12) viability, CellTiter-Glo ATP luminescence, 48 h. inhibition, % (concentration not given with the values). hit rate 0.17% among 300,000. AID 1554; in the data active means inhibition above about 50%; inconclusive means no clear call, values can overlap the other calls
SARS 3CLpro inh-1 = SARS-CoV 3CLpro protease inhibition | P0C6X7 | recombinant SARS-CoV 3CLpro, quenched FRET peptide cleavage | inhibition, % at 6 µM | hit rate 0.14% among 290,000; in the data active means inhibition above about 12%
BoNT-A LC inh2 = BoNT A light chain protease inhibition; multiplex microsphere protease substrate cleavage, flow cytometry; inhibition, % at 10 µM; hit rate 0.17% among 360,000; AID 588499; further: plate controls were buffer without enzyme for full effect and enzyme alone for no effect
Anthrax LF prot = anthrax lethal factor protease inhibition; multiplex microsphere protease cleavage assay, LF; inhibition, % at 10 µM; hit rate 0.12% among 360,000; AID 588501; further: plate controls were buffer without enzyme for full effect and enzyme alone for no effect
Target sequence (P15917 whole entry, looked up): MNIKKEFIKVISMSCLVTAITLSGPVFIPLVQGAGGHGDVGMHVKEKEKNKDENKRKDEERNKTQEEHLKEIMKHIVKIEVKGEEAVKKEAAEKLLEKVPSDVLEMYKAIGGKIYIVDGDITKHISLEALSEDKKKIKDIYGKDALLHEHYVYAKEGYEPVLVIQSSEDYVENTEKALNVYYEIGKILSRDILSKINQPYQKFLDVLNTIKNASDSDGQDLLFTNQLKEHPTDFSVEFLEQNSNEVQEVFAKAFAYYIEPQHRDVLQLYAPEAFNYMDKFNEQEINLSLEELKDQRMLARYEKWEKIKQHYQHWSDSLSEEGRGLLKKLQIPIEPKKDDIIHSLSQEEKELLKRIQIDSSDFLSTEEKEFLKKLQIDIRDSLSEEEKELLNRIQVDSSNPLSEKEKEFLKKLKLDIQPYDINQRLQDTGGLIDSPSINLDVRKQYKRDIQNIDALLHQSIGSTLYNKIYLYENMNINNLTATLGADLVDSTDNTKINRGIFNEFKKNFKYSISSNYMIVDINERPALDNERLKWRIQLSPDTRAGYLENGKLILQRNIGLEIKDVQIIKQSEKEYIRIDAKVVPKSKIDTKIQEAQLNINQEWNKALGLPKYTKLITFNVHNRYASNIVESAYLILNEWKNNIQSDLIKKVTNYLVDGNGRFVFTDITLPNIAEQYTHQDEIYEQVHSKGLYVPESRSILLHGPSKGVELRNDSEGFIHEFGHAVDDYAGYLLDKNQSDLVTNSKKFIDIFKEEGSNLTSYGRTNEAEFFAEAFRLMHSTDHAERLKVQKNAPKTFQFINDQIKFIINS
BoNT-F LC inh = blocks Botulinum neurotoxin F light chain protease; Multiplex microsphere protease cleavage assay, flow cytometry; inhibition, % at 10 µM; hit rate 0.22% among 360,000; AID 588497; in the data active means inhibition above about 35%, passing the limit was not always enough; inconclusive means no clear call, values can overlap the other calls; further: plate controls were buffer without enzyme for full effect and enzyme alone for no effect
SARS 3CLpro inh-2 = confirmation of SARS coronavirus 3C-like protease inhibitors; inhibition, % at 6 µM; QFRET protease activity assay, 3CLpro; shares compounds with SARS 3CLpro inh-1; hit rate 36% among 380; in the data active means inhibition above about 13%
* hit, by the source's call; ? = inconclusive; nt = no result given. Unless noted, no stated cut-off is given here; in the data, active means inhibition above about 30%; inconclusive means no clear call, values can overlap the other calls; inactive means below that.

SMILES | Bead autofluor | BJeLR viability | SARS 3CLpro inh-1 | BoNT-A LC inh2 | Anthrax LF prot | BoNT-F LC inh | SARS 3CLpro inh-2
CC(C)C[C@H](NC(=O)c1nc[nH]c1C(=O)NCc1ccc(CNC(=O)OC(C)(C)C)cc1)C(=O)OC(C)(C)C | 4453 | -7 | 14* | -1 | -4 | -1 | 13*
O=C(Nc1nc(-c2cccc([N+](=O)[O-])c2)cs1)c1cccc([N+](=O)[O-])c1C(=O)O | 4512 | 0 | 17* | -1 | 6 | -14 | 5
CCn1c(SCC(=O)N2CCN(c3ccccc3)CC2)nc2c([nH]c3ccccc32)c1=O | 6317 | 13 | 0 | -3 | 2 | 6 | nt
CCc1ccc(NC(=O)C2CCCN(S(=O)(=O)c3ccc4[nH]c(=O)ccc4c3)C2)cc1 (stereo not given) | 5136 | -7 | 13* | 3 | 1 | 11 | 1
CCOC(=O)c1ccccc1NC(=O)CC(C)CC(=O)O (stereo not given) | 2485 | -3 | 0 | 0 | 0 | -13 | nt
O=S1(=O)N=C(c2ccccc2)c2ccccc21 | 5928 | 0 | nt | 0 | -6 | -6 | nt
O=C(c1cnn2c(C(F)F)cc(-c3ccccc3)nc12)N1CCN(Cc2ccc3c(c2)OCO3)CC1 | 5998 | -2 | 0 | 1 | 0 | -1 | nt
Cc1nonc1NC(=O)CSc1nc(C2CCCCC2)nc2ccccc12 | 9439 | 0 | -4 | -1 | -8 | 3 | nt
CC(=O)CC(=O)Nc1ccc(C(N)=O)cc1 | 3528 | 6 | 0 | 0 | -2 | -2 | nt
COc1ccc(C(=O)Nc2ccccc2C(=O)NC(C(=O)NCc2ccco2)C(C)C)cc1 (stereo not given) | 2765 | 2 | 0 | -1 | 0 | -16 | nt
COC(=O)c1cnn2c3c(c(C)nc12)CCCC3 | 10764 | 2 | 3 | 0 | -2 | 5 | nt
CC(C)C[C@H](NC(=O)c1[nH]cnc1C(=O)N[C@@H](Cc1ccccc1)C(=O)OCc1ccccc1)C(=O)OC(C)(C)C | 3578 | 8 | 13* | 0 | 2 | -13 | 6
CC(=O)N1CCN(CC(=O)Nc2ccc([N+](=O)[O-])cc2Br)CC1 | 5171 | 2 | 6 | -1 | -6 | -6 | nt
COC(=O)c1ccc2c(=O)n(CCCCCC(=O)N3CCN(c4ccccc4)CC3)c(=O)[nH]c2c1 | 2890 | -3 | -5 | -1 | -4 | -8 | nt
Cc1ccc(C(=O)NC(=C(Cl)Cl)S(=O)(=O)c2ccccc2)cc1 | 2382 | -2 | 21* | 0 | 1 | -2 | 28*
CSc1nsc(NC(=O)OCc2ccc(Cl)cc2)n1 | 3690 | -7 | 13* | -7 | -9 | 8 | 3
CC(=O)c1cc2c(cc1NC(=O)CSc1nnc(C3CC3)n1C)OCO2 | 3911 | nt | nt | 0 | -4 | 1 | nt
O=[N+]([O-])/C=C/c1cn(Cc2ccccc2)c2ccccc12 | 3499 | 0 | 13* | 19 | 24 | 14 | -2
O=C(CSc1nc2ccccc2c(=O)n1NC(=O)Cc1ccccc1)NCc1ccco1 | ? | 0 | 5 | 0 | -3 | 3 | nt
O=C(COC(=O)/C=C/c1cccs1)Nc1nc(-c2ccccc2)cs1 | 2571 | 3 | 5 | -1 | 2 | -4 | nt
COc1ccc(CNC(=O)Cc2csc(Nc3nc(=S)[nH]c4ccccc34)n2)cc1 | 6600 | -3 | -6 | 3 | 4 | 16 | nt
O=C(NCc1ccc(F)cc1)c1ccc(S(=O)(=O)Nc2cccc(C(F)(F)F)c2)cc1 | 2693 | -7 | 18* | 0 | 0 | -7 | 11
COc1c(Cl)cc(C(=O)NN)cc1Cl | 3302 | 0 | 16* | 0 | -6 | -8 | 17*
CCCC(C)c1nc(C(N)=O)c2[nH]c(=O)n(-c3ccc(OC)c(OC)c3)c2n1 (stereo not given) | 4686 | -23 | 0 | -1 | -2 | 4 | nt
CCNc1nc(=S)nc(NCc2ccccc2)[nH]1 | nt | -9 | 3 | nt | nt | nt | nt
SMILES | Bead autofluor | BJeLR viability | SARS 3CLpro inh-1 | BoNT-A LC inh2 | Anthrax LF prot | BoNT-F LC inh | SARS 3CLpro inh-2
O=C(O)c1ccc2ncsc2c1 | nt | 4 | 17* | nt | nt | nt | 38*
Cc1sc(NC(=O)CCl)c(C(=O)c2ccccc2)c1C | ? | 2 | 14* | 4 | -6 | 4 | 36*
COc1cc(C(=O)Nc2ccc(N3CCN(C(=O)c4ccc(C)cc4)CC3)cc2)cc(OC)c1OC | 5523 | -2 | 14* | 1 | -3 | 6 | 0
CC1(C)Cc2c(sc3nc(-c4cc5ccccc5o4)n(N)c(=O)c23)CO1 | 21859* | -5 | 13* | ? | -1 | 4 | -5
CCCCCCC(=O)Nc1ccc(C(=O)N2CCCC2)cc1 | 11443 | -4 | 3 | 0 | -6 | -4 | nt
COC(=O)c1ccc(NC(=O)COc2ccc(C3C(C#N)=C(N)Oc4c3ccc3ccccc43)cc2OC)cc1 (stereo not given) | 4068 | -8 | -3 | 1 | 5 | -1 | nt
O=C(NNC(=O)c1ccccc1O)c1ccc(S(=O)(=O)Nc2ccccc2)cc1 | 5564 | 9 | nt | 0 | 4 | 2 | nt
CCCCN(C)CCCNC(=O)C1(O)c2ccccc2NC(=O)N1c1ccc(Cl)cc1 (stereo not given) | 3963 | -5 | -1 | -4 | -1 | -21 | nt
COc1ccc(-c2cc(N)n(S(=O)(=O)c3c(F)c(F)c(F)c(F)c3F)n2)cc1OC | 16388* | -15 | 14* | ? | 0 | -1 | 2
CCN(C(=O)c1ccc(NC(=O)C2CCCCC2C(=O)O)cc1)c1ccccc1 (stereo not given) | 3796 | nt | nt | 0 | -2 | -5 | nt
O=C1c2[nH]nc(-c3ccccc3O)c2C(c2ccccc2F)N1Cc1ccco1 (stereo not given) | ? | 1 | 13* | 0 | -8 | 4 | 2
CC(=O)n1cc(N(C(=O)CCl)c2ccc(Cl)cc2)c2ccccc21 | 4246 | 108* | 13* | -3 | 4 | ? | 35*
Cc1ccc(NC(=O)N2CCN(C/C=C/c3ccccc3)CC2)cc1 | 3010 | 1 | -1 | -2 | -1 | -8 | nt
O=C(NCC(=O)N1CCN(Cc2ccccc2)CC1)c1ccc(Br)cc1 | 6244 | 6 | 12* | -6 | -3 | -12 | 2
C=C1N(c2cccc(Cl)c2)C(=O)OC1(C)C | 4982 | 9 | 1 | 0 | -1 | -2 | nt
Cn1cnc2nc[nH]c2c1=S | 2989 | nt | nt | 0 | -1 | 7 | nt
O=C(CSc1nc2ccccc2nc1N1CCCCC1)N1CCN(c2ccccc2)CC1 | 4214 | -3 | -1 | 1 | 5 | -9 | nt
CC(C)CN(CCC(=O)O)CC(C)C | 10448 | 3 | 14* | 0 | -2 | -5 | -6
O=C(O)CCN(CCC(=O)O)c1ccccc1 | 3938 | -1 | 2 | 1 | -4 | -6 | nt
O=C(c1cncc(Br)c1)N1CCN(S(=O)(=O)c2ccccc2C(F)(F)F)CC1 | 4029 | -10 | 17* | -1 | 3 | -5 | 12
CC(=O)NC1C(=O)N(CCN2CCOCC2)c2ccc(F)cc21 (stereo not given) | 3538 | 5 | 12* | -6 | -12 | -56 | 45*

Assay outcomes as filed in PubChem.
